Assay results from PubChem BioAssay (Tox21).
Values joined by “and” are separate entries in the source; they are usually repeats but may differ in a detail not shown here. Equal values may be shown once. Active and inactive are the calls of the source. A call without a number means that no potency is given here. Unless noted, calls come from the whole dose curve; as a rule, active = well fitted curve in the direction sought with a large enough effect in the repeat runs; inconclusive = weak or mixed curves; inactive = no such curve, though single readings can be large; an effect the other way counts as inactive or inconclusive.

Key:
[1] = qHTS assay to identify small molecule antagonists of the thyroid receptor (TR) signaling pathway - cell viability counter screen (AID 743064); note: nearly all actives have a fitted effect of over 50% in size; note: potency is the fitted concentration of half-maximal effect
Summary of the method: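 GH3.TRE-Luc rat pituitary cells carrying a TRE-luciferase reporter were treated with compound plus 1 nM T3 (final) for 23.5 h at 37 °C. Viability was then read in the same wells by CellTiter-Fluor fluorescence after a further 30 min.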

[2] = qHTS assay to identify small molecule antagonists of the thyroid receptor (TR) signaling pathway (AID 743065); note: nearly all actives have a fitted effect of over 55% in size; note: potency is the fitted concentration of half-maximal effect
Summary of the method: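 Antagonism measured as loss of luciferase signal in GH3 cells stably carrying a TRE-luciferase reporter, co-treated with compound and T3 (1 nM final) for 23.5 h at 37 C. Viability was read in the same well by CellTiter-Fluor.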

[3] = test system: thyroid hormone receptor (rat, GH3 cells); assay: qHTS assay to identify small molecule agonists of the thyroid receptor (TR) signaling pathway (AID 743066; calls by dose curve)
[4] = qHTS assay to identify small molecule antagonists of the estrogen receptor alpha (ER-alpha) signaling pathway using the BG1 cell line - cell viability counter screen (AID 743081);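 note: compound given together with 17beta-estradiol as the ER stimulus; nearly all actives have a fitted effect of over 45% in size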; note: potency is the fitted concentration of half-maximal effect
Aromatase (Homo sapiens) = Aromatase (Homo sapiens) (UniProt P11511); assay: qHTS assay to identify aromatase inhibitors (AID 743083); note: nearly all actives have a fitted effect of over 55% in size; note: potency is the fitted concentration of half-maximal effect
[5] = qHTS assay to identify aromatase inhibitors - cell viability counter screen (AID 743084);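 note: cells stimulated with testosterone during compound exposure; nearly all actives have a fitted effect of over 55% in size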; note: potency is the fitted concentration of half-maximal effect
[6] = molecular target: Aryl hydrocarbon receptor (Homo sapiens) (UniProt P35869); assay: qHTS assay to identify small molecule that activate the aryl hydrocarbon receptor (AhR) signaling pathway (AID 743085); note: nearly all actives have a fitted effect of over 15% in size; note: potency is the fitted concentration of half-maximal effect;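 for activation: HG2L7.5c1 human HepG2 liver cells with stably integrated DRE-driven firefly reporter; series mostly up to about 70 µM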
Summary of the method: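 HepG2 cells (HG2L7.5c1) stably carrying a firefly luciferase reporter driven by 20 dioxin responsive elements were exposed to compound for 24 h at 37C after a 5 h settling period; luminescence rise (ONE-Glo) indicated activation.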

[7] = qHTS assay for small molecule agonists of the antioxidant response element (ARE) signaling pathway (AID 743202; active = well fitted activation curve with a large enough effect in the signal ratio in the repeat runs, not every such curve was filed as active; inconclusive = weak or mixed curves, or effect the other way; inactive = no such curve, though single readings can be large or run the other way; the % refers to the signal ratio; note: potency is the fitted concentration of half-maximal effect)
Summary of the method: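 Quantitative high-throughput format in HepG2 cells bearing an integrated ARE-beta-lactamase reporter. Compound exposure lasted 16 h at 37 C, and fluorescence was read 2 h after adding LiveBLAzer B/G substrate at room temperature.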

[8] = qHTS assay for small molecule activators of the heat shock response signaling pathway - cell viability counter screen (AID 743209); note: nearly all actives have a fitted effect of over 50% in size; note: potency is the fitted concentration of half-maximal effect
Summary of the method: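 Luminescence from CellTiter-Glo, added after the beta-lactamase FRET read, gave the viability signal. Cells were HSE-bla HeLa treated with DMSO-dissolved compounds for 5 h at 37 C following overnight plating.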

[9] = qHTS assay to identify small molecule antagonists of the estrogen receptor alpha (ER-alpha) signaling pathway - cell viability counter screen (AID 743074; calls by dose curve;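 note: HEK293 cells carrying ER-alpha-UAS-bla reporter stimulated with 17beta-estradiol; nearly all actives have a fitted effect of over 45% in size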; note: potency is the fitted concentration of half-maximal effect)
[10] = molecular target: Estrogen receptor (Homo sapiens) (UniProt P03372); assay: qHTS assay to identify small molecule agonists of the estrogen receptor alpha (ER-alpha) signaling pathway (AID 743075; calls by dose curve;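 note: HEK293 GripTite cells with ER-alpha and UAS-driven beta-lactamase reporter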)
[11] = molecular target: Estrogen receptor (Homo sapiens) (UniProt P03372); assay: qHTS assay to identify small molecule agonists of the estrogen receptor alpha (ER-alpha) signaling pathway using the BG1 cell line (AID 743079); note: nearly all actives have a fitted effect of over 20% in size
[12] = qHTS assay to identify small molecule antagonists of the estrogen receptor alpha (ER-alpha) signaling pathway using the BG1 cell line (AID 743080; calls by dose curve;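 note: BG1 cells stimulated with 17beta-estradiol alongside compound; nearly all actives have a fitted effect of over 25% in size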; note: potency is the fitted concentration of half-maximal effect)
Summary of the method: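 BG1-Luc-4E2 cells (endogenous full-length ER-alpha, stable 4×ERE-luciferase) were starved 5 days in phenol-red-free medium with 10% charcoal-stripped FBS, plated 24 h, then given compound plus 17beta-estradiol for 21.5 h at 37 C; ONE-Glo luminescence read after 30 min.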

[13] = qHTS assay to identify small molecule that activate the aryl hydrocarbon receptor (AhR) signaling pathway - cell viability counter screen (AID 743086); note: nearly all actives have a fitted effect of over 45% in size; note: potency is the fitted concentration of half-maximal effect
Summary of the method: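 Cytotoxicity counter screen: CellTiter-Fluor signal (30 min, 37 C) in 4000 HepG2 cells/well carrying the DRE-luciferase reporter, following 24 h compound exposure at 37 C.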

[14] = molecular target: Peroxisome proliferator-activated receptor gamma (Homo sapiens) (UniProt P37231); assay: qHTS assay to identify small molecule agonists of the peroxisome proliferator-activated receptor gamma (PPARg) signaling pathway (AID 743094; active = well fitted activation curve with a large enough effect in the signal ratio in the repeat runs, not every such curve was filed as active; inconclusive = weak or mixed curves, or effect the other way; inactive = no such curve, though single readings can be large or run the other way; the % refers to the signal ratio)
Summary of the method: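 Beta-lactamase FRET fluorescence was the read-out after a 1 h room-temperature substrate step, following 17 h compound treatment at 37C of HEK293H cells expressing a UAS-driven bla reporter responsive to PPARg.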

[15] = molecular target: Peroxisome proliferator-activated receptor gamma (Homo sapiens) (UniProt P37231); assay: qHTS assay to identify small molecule antagonists of the peroxisome proliferator-activated receptor gamma (PPARg) signaling pathway (AID 743191; calls by dose curve; note: nearly all actives have a fitted effect of over 30% in size; note: potency is the fitted concentration of half-maximal effect)
Summary of the method: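 Beta-lactamase reporter under UAS control in HEK293H PPARg-bla cells; compound treatment 17 h at 37C. Read-out: fluorescence intensity after 1 h room-temperature incubation with LiveBLAzer B/G FRET substrate.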

[16] = qHTS assay to identify small molecule antagonists of the peroxisome proliferator-activated receptor gamma (PPARg) signaling pathway - cell viability counter screen (AID 743194); conditions: Potency: co-treated with 50 nM rosiglitazone unless noted; note: nearly all actives have a fitted effect of over 55% in size; note: potency is the fitted concentration of half-maximal effect
Summary of the method: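 Viability was measured as CellTiter-Glo luminescence in GeneBLAzer PPARg UAS-bla HEK293H cells. These cells had been exposed 17 h at 37 C to compounds together with rosiglitazone at 50 nM final, with the beta-lactamase readout taken in the same wells.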

[17] = qHTS assay for small molecule agonists of the antioxidant response element (ARE) signaling pathway - cell viability counter screen (AID 743203; calls by dose curve; note: nearly all actives have a fitted effect of over 55% in size; note: potency is the fitted concentration of half-maximal effect)
Summary of the method: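 HepG2 cells carrying ARE-driven beta-lactamase; 2,000 cells/well; 5 hrs plating; compound pinned from DMSO; 16 hrs 37C/5% CO2; CellTiter-Glo added; 30 min RT; luminescence.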

[18] = molecular target: Estrogen receptor (Homo sapiens) (UniProt P03372); assay: qHTS assay to identify small molecule antagonists of the estrogen receptor alpha (ER-alpha) signaling pathway (AID 743069; active = well fitted curve in the direction sought with a large enough effect in the signal ratio in the repeat runs, not every such curve was filed as active; inconclusive = weak or mixed curves, or effect the other way; inactive = no such curve, though single readings can be large or run the other way; the % refers to the signal ratio; note: potency is the fitted concentration of half-maximal effect)
Summary of the method: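 ER-alpha-UAS-bla GripTite HEK293 line; 2% charcoal-stripped FBS overnight; plated, 4 hr 37C/5% CO2; cpd in DMSO + 17beta-estradiol, 18 hr 37C; LiveBLAzer B/G FRET substrate 2 hr RT; fluorescence intensity.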

[19] = qHTS assay for small molecule activators of the heat shock response signaling pathway (AID 743210; active = well fitted activation curve with a large enough effect in the signal ratio in the repeat runs, with a control signal flat, not every such curve was filed as active; inconclusive = weak or mixed curves; the % refers to the signal ratio;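 note: HeLa cells with beta-lactamase reporter driven by heat shock elements; series mostly up to about 63 µM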)
Summary of the method: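 HeLa HSE-bla cells, overnight plating; cpd in DMSO 5 h, 37 C; LiveBLAzer B/G FRET substrate 2.5 h RT; fluorescence intensity read.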

Chain of Aromatase (Homo sapiens) (P11511 whole entry, looked up): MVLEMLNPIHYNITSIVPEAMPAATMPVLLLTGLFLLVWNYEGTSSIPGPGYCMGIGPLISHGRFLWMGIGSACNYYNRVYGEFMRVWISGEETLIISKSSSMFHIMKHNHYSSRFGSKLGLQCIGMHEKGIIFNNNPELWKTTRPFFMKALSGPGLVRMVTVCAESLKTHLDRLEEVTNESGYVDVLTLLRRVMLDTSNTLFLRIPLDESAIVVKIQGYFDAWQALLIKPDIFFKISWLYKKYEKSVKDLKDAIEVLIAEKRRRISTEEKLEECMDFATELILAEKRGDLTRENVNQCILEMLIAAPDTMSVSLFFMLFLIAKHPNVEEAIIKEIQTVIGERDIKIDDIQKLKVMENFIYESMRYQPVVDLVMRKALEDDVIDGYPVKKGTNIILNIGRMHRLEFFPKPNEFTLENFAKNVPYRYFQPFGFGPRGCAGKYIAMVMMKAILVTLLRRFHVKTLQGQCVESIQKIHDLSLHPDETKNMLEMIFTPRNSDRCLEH
Chain of Estrogen receptor (Homo sapiens) (P03372 whole entry, looked up): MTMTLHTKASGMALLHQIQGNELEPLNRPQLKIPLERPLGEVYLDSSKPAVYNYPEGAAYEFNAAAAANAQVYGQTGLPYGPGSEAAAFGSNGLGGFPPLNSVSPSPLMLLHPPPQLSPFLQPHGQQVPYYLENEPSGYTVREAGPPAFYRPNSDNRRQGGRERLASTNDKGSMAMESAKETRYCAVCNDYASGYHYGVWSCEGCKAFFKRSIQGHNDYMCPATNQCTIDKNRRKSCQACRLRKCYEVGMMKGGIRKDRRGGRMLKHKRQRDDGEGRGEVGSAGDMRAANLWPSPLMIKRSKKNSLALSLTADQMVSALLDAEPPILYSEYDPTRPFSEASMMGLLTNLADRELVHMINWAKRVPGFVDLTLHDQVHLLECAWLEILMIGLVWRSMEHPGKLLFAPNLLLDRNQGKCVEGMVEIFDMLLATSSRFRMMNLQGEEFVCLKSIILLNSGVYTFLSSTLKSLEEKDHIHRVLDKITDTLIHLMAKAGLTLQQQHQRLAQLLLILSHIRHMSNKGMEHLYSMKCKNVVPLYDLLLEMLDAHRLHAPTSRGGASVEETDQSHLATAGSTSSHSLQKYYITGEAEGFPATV
Chain of Peroxisome proliferator-activated receptor gamma (Homo sapiens) (P37231 whole entry, looked up): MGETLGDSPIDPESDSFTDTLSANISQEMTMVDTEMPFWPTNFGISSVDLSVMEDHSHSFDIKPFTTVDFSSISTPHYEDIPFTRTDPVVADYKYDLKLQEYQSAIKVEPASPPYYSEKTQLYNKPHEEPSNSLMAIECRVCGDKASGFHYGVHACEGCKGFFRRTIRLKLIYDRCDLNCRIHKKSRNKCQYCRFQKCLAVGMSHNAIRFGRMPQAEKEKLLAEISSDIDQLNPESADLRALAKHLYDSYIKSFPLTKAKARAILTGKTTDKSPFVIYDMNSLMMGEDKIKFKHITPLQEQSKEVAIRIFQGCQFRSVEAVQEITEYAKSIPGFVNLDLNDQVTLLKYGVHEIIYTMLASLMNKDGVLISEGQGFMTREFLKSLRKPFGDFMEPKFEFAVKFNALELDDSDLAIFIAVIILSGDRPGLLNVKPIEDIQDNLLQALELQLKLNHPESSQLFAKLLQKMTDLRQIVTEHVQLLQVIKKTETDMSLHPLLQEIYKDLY
Chain of Aryl hydrocarbon receptor (Homo sapiens) (P35869 whole entry, looked up): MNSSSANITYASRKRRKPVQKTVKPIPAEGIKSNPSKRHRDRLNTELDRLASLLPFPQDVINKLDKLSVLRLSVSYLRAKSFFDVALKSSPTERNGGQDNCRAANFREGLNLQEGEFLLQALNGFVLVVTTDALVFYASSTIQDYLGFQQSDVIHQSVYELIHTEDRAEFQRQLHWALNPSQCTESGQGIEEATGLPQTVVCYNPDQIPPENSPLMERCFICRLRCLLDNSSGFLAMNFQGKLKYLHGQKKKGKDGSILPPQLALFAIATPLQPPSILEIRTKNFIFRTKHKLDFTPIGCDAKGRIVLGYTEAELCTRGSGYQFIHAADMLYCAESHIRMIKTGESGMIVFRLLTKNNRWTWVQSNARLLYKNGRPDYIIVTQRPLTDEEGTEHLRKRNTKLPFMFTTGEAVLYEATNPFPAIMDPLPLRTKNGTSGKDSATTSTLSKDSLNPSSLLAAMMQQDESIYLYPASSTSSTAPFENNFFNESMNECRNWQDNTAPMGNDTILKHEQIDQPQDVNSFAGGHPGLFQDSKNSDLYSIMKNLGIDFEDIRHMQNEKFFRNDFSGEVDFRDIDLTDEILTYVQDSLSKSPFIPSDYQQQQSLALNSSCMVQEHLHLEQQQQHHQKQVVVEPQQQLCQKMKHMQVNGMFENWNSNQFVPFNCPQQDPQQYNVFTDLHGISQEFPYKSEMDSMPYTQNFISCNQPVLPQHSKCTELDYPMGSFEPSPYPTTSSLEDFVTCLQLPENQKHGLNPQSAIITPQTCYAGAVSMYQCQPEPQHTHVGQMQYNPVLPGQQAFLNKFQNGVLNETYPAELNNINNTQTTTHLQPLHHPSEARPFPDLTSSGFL

Row | SMILES | Potency [1] | Potency [2] | outcome [3] | Potency [4] | Potency (Aromatase (Homo sapiens)) | Potency [5] | Potency [6] | Potency [7] | Potency [8] | Potency [9] | Potency [10] | Potency [11] | Potency [12] | Potency [13] | Potency [14] | Potency [15] | Potency [16] | Potency [17] | Potency [18] | Potency [19]
1 | O=c1oc2ccccc2c(O)c1Cc1c(O)c2ccccc2oc1=O | inactive | 11.4 µM (active) | inactive | inactive | inactive | inactive | inactive | 7.5 µM (active) | inactive | – | – | – | – | – | – | – | – | – | – | –
2 | c1ccc2c(c1)[nH]c1cnccc12 | inactive | – | inactive | inactive | inactive | inactive | 54.5 µM (active) | – | inactive | inactive | inactive | inactive | inactive | inactive | inactive | inactive | inactive | inactive | – | –
3 | c1ccc2c(c1)OCC(C1=NCCN1)O2 (stereo not drawn) | 7.5 µM (active) | 7.5 µM (active) | – | inactive | 26.6 µM (active) | – | inactive | 13.3 µM (active) | inactive | inactive | inactive | – | inactive | – | – | – | – | inactive | – | –
4 | N#CSCSC#N | 2.79 µM (active) and 4.28 µM (active) | 1.98 µM (active) and 2.15 µM (active) | – | inactive | 14 µM (active) and 17.1 µM (active) | 12.5 µM (active) and 17.1 µM (active) | inactive | – | 19.9 µM (active) and 12.2 µM (active) | inactive | – | – | – | inactive | – | – | 27.3 µM (active) | 55.7 µM (active) and 48.1 µM (active) | – | –
5 | CC(C)OC(=S)S | inactive | – | inactive | inactive | – | inactive | inactive | – | inactive | inactive | inactive | – | inactive | inactive | inactive | inactive | – | inactive | – | –
6 | S=C(SSC(=S)N1CCCCC1)N1CCCCC1 | 0.211 µM (active) | 0.237 µM (active) | – | – | 1.06 µM (active) | 0.944 µM (active) | inactive | – | 0.106 µM (active) | inactive | – | – | – | – | – | – | inactive | inactive | – | –
7 | CCCCCCCCCCCCBr | inactive | – | inactive | inactive | – | inactive | inactive | – | inactive | – | inactive | inactive | inactive | inactive | – | inactive | – | – | inactive | inactive
8 | CCOc1cc(C(C)(C)C)ccc1C1COC(c2c(F)cccc2F)=N1 (stereo not drawn) | 18.6 µM (active) | 16.6 µM (active) | – | inactive | 41.6 µM (active) | – | – | 5.88 µM (active) | inactive | inactive | inactive | – | inactive | inactive | inactive | – | 11.8 µM (active) | – | – | –
9 | O=[N+]([O-])c1cc(C(F)(F)F)c(Cl)c([N+](=O)[O-])c1Cl | 0.611 µM (active) | 0.386 µM (active) | – | 61.1 µM (active) | 1.22 µM (active) | 3.06 µM (active) | inactive | – | 2.19 µM (active) | 54.9 µM (active) | – | – | – | 54.5 µM (active) | – | – | – | 1.72 µM (active) | – | –
10 | CC(C)C1CCC(Cc2ccc(Cl)cc2)C1(O)Cn1cncn1 (stereo not drawn) | 60.5 µM (active) | 34 µM (active) | – | – | 2.41 µM (active) | 24.1 µM (active) | inactive | 15.2 µM (active) | inactive | – | inactive | – | 67.9 µM (active) | – | – | – | – | – | – | –
11 | ClC1=C(Cl)[C@]2(Cl)[C@@H]3[C@@H]4C[C@@H]([C@H]5O[C@@H]45)[C@@H]3[C@@]1(Cl)C2(Cl)Cl | 40.9 µM (active) | 30.6 µM (active) | – | inactive | 34.4 µM (active) | – | inactive | – | 48.9 µM (active) | – | – | – | – | inactive | inactive | – | 43.6 µM (active) | 54.5 µM (active) | inactive | –
12 | CCOCCOC(C)=O | – | inactive | inactive | – | inactive | inactive | – | – | – | – | inactive | inactive | inactive | inactive | – | – | – | inactive | inactive | inactive
13 | CCOP(=S)(OCC)OC(Cl)C(Cl)(Cl)Cl (stereo not drawn) | inactive | – | inactive | inactive | – | inactive | inactive | – | inactive | inactive | – | – | – | inactive | inactive | – | – | – | – | inactive
14 | CSCCCN=C=S | inactive | – | inactive | inactive | – | – | inactive | – | 43.6 µM (active) | inactive | – | – | – | inactive | – | – | – | – | – | –
15 | CN(C)C(=S)[S-].CN(C)C(=S)[S-].[Cu+2] | 1.49 µM (active) | – | – | 1.49 µM (active) | 1.49 µM (active) | 1.87 µM (active) | inactive | 1.49 µM (active) | – | 6.7 µM (active) | – | – | – | 8.36 µM (active) | – | – | – | 3.33 µM (active) | – | –
16 | CCCCCCCCCCCCCCC(Br)C(=O)O (stereo not drawn) | 43.3 µM (active) | – | inactive | inactive | inactive | inactive | inactive | – | 24.5 µM (active) | inactive | – | inactive | – | inactive | – | – | 43.6 µM (active) | – | – | –
17 | Oc1c(Cl)c(Cl)cc(Cl)c1Cl | – | 23.7 µM (active) | inactive | – | – | inactive | inactive | – | inactive | – | inactive | – | 74.8 µM (active) | inactive | – | 3.78 µM (active) | inactive | – | 15.1 µM [inconclusive] (active) | –
